High-throughput results from PubChem.
Most compounds without a hit are left out; they make up all but 10% or so of the library.
L3MBTL1 block – qHTS Assay for the Inhibitors of L3MBTL1. Potency, µM (series often up to 57.1 µM), inactives show top-dose activity, negative = inhibition, usual class: inhibitors. Lethal(3)malignant brain tumor-like protein 1 (Homo sapiens), Q9Y468. 230,000 tested, 0.66% active. AlphaScreen L3MBTL1–H3K9me1 peptide binding; also: % is scaled to controls: 0 for no effect and ±100 for the full control effect; nearly all actives have a fitted effect of over 60% in size
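Read-out is AlphaScreen signal from streptavidin donor and nickel chelate acceptor beads (10 ug/mL final each) bridging L3MBTL1 (50 nM) and biotinylated K9-monomethylated H3(1-15) peptide (75 nM), after 30 min compound exposure at room temperature.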
JMJD2A Tudor – qHTS Assay for Inhibitors of JMJD2A-Tudor Domain; AID 504339, 2011; AlphaScreen JMJD2A-Tudor / H3K4me3 peptide binding; 390,000 tested, 4.4% active; Potency, µM (highest dose often 114 µM), for inactives: at the highest dose activity change, negative = inhibition, actives largely listed as inhibitors; Lysine-specific demethylase 4A (Homo sapiens), O75164; also: % is scaled to controls: 0 for no effect and ±100 for the full control effect; nearly all actives have a fitted effect of over 50% in size
HP1b binding inh – HTS for Inhibitors of HP1-beta Chromodomain Interactions with Methylated Histone Tails. AID 540317, 2011. Chromobox protein homolog 1 (Homo sapiens), P83916. AlphaScreen HP1-beta / biotin-H3K9me3 peptide binding. 390,000 tested, 0.56% active. Potency, µM (titrated, usually from 114 µM), without a hit: at the top dose activity change, negative = inhibition, hits mostly inhibitors; also: nearly all actives have a fitted effect of over 70% in size
Target sequence (P83916 whole entry, looked up): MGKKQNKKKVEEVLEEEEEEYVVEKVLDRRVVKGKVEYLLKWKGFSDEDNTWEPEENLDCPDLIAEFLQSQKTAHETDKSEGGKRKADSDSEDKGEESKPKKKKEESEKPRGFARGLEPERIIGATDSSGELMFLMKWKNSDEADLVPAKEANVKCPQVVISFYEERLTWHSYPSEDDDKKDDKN
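AlphaScreen: HP1-beta (50 nM) preformed 30 min with biotin-H3(1-18)K9me3 peptide (50 nM) in PBS pH 7.4, 0.01% Tween-20. Compound added for 30 min at RT, then streptavidin donor/nickel chelate acceptor beads (10 ug/mL) for 30 min.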
GLS inh – qHTS for Inhibitors of Glutaminase (GLS). Glutaminase kidney isoform, mitochondrial (Homo sapiens), O94925. GLS enzymatic activity, qHTS titration. Potency, µM (highest dose often 45.5 µM), for the others: top-dose activity change, negative = inhibition, hits mostly inhibitors. 410,000 tested, 0.21% active; also: % is scaled to controls: 0 for no effect and ±100 for the full control effect
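hKGA; 45 mM KH2PO4 pH 8.2 + 0.02% Tween-20; cpd via pin tool; 1 mM Gln soln; GluOx/HRP/Amplex Red; RT 30 min; fluor. t0 & final.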
G9a block – qHTS Assay for Inhibitors of Histone Lysine Methyltransferase G9a. Histone-lysine N-methyltransferase EHMT2 (Homo sapiens), Q96KQ7. G9a H3K9 monomethylation, AlphaScreen, 2 h. Potency, µM (doses to about 102 µM), without a hit: at the top dose activity, negative = inhibition, most hits filed as inhibitors. 350,000 tested, 8.8% active. AID 504332, 2011; also: % is scaled to controls: 0 for no effect and ±100 for the full control effect; nearly all actives have a fitted effect of over 75% in size
Target sequence (Q96KQ7 913-1193 limits assumed): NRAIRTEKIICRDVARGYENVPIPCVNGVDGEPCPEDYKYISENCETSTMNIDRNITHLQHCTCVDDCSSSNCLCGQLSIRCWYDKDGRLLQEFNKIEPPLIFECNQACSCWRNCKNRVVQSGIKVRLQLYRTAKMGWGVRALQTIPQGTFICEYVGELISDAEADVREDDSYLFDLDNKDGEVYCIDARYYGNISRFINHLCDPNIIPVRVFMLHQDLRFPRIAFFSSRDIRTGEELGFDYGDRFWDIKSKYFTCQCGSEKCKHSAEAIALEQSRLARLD
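Using a bead-based AlphaScreen, monomethylated H3K9 product from 2 h room-temperature reactions (G9a 20 nM, peptide 500 nM, SAM 20 uM) was detected with 0.5 ug/mL rabbit anti-H3K9me1 antibody.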
BAZ2B block – qHTS Assay for Inhibitors of BAZ2B | AlphaScreen BAZ2B-H3K14Ac peptide displacement | Potency, µM (series often up to 114 µM), inactives show top-dose activity change, negative = inhibition, usual class: inhibitors | 360,000 tested, 4.4% active | AID 504333, 2011; also: % is scaled to controls: 0 for no effect and ±100 for the full control effect; nearly all actives have a fitted effect of over 60% in size
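In this displacement format the biotinylated H3(5-23) peptide acetylated at Lys14 serves as ligand at 50 nM, with BAZ2B at 50 nM in PBS pH 7.4 containing 0.01% Tween-20. Donor and acceptor beads are 10 ug/mL final.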
* hit, by the source's call; ? = inconclusive; . = not tested or not shown; ! = repeats disagree; [ ] = remark or other dose. Calls follow the shape of the dose curve; as a rule, active = well fitted curve in the direction sought with a large enough effect; inconclusive = small, poorly fitted or top-dose-only effect, or another doubt; inactive = no such curve, though single readings can be large; an effect the other way counts as inactive or inconclusive. Potency is read from the fitted curve at half-maximal effect.

SMILES	L3MBTL1 block	JMJD2A Tudor	HP1b binding inh	GLS inh	G9a block	BAZ2B block
Cc1[nH]c2ccc(F)cc2c1CCN(Cc1cccnc1)C(=S)Nc1ccccc1	.	?	-2%	8%	56µM*	.
CC(=O)Nc1ccc(NC(=O)C(C)OC(=O)c2cccc(S(=O)(=O)N3CCCC3)c2)cc1 (stereo not given)	-9%	-8%	20%	-12%	40µM*	2%
COc1ccccc1NC(=O)CSc1nnc(-c2ccccn2)n1Cc1ccco1	-9%	56µM*	-15%	-12%	?	?
O=S(=O)(c1ccc(F)cc1)N1CCN(c2nc(-c3cccc(Br)c3)nc3ccccc23)CC1	.	-15%	49%	.	.	.
Cc1ccc(N2C(=N)/C(=C3/Nc4ccccc4S3)C(c3ccccc3)C2=O)cc1 (stereo not given)	0%	?	-3%	4%	35µM*	11%
COc1ccc(/C=C/C(=O)NCc2ccccn2)cc1	-5%	11%	41%	13%	4%[59 µM]	5%
Cc1cc(-c2ccc(S(=O)(=O)NCc3ccccc3Cl)s2)on1	.	-3%	27%	-10%	-6%[59 µM]	15%
C[C@@](O)(/C=C/[C@H]1CC=CC(=O)O1)[C@@H](C[C@@H](O)\C=C/C=C\C=C\CO)OP(=O)(O)O	.	.	.	.	-3%[12.7 µM]	.
CCN1CC2=C(OC(N)=C(C#N)C2c2ccccc2)/C(=C\c2ccccc2)C1 (stereo not given)	-6%	-33%	-23%	35%	-13%[59 µM]	?
Cc1nc(-c2ccc(C)c(N3CCN(C(=O)Nc4cccc(Cl)c4C)CC3)c2)no1	.	4%	30%[57 µM]	4%	15%[59 µM]	1%
CCOc1cccc2sc(N(CCN(C)C)C(=O)c3ccc(Br)s3)nc12	.	-6%	39%	-2%	10%[59 µM]	-2%
COc1ccc(OC)c(C2Nc3c(Cl)ccc(C(=O)O)c3C3C=CCC32)c1 (stereo not given)	-14%	?	?	-13%	20µM*	-26%
S=c1[nH]nc(-c2ccncc2)n1/N=C/C=C/c1ccco1	18µM*	8.9µM*	-15%	?	-138%	50µM*
Cc1cc(C(=O)COC(=O)CCc2nc3ccccc3s2)c(C)n1C	-7%	?	-12%	-2%	?	50µM*
O=C1/C(=C\c2cccs2)N=C(c2cccs2)N1Nc1ccccc1	.	?	-17%	1%	40µM*	?
COc1ccc(N2Cc3cccc(C(=O)Nc4ccc(C(C)C)cc4)c3C2=O)cc1	.	?	5%	?	2%[59 µM]	.
Cc1nc(NC(=O)CN2CCOCC2)sc1C(=O)N(C)C	4%	16µM*	18%	3%	?	-20%
CCOC(=O)C1=C(C)N=c2s/c(=C/c3ccc(OCC(=O)O)cc3)c(=O)n2C1c1ccc(F)cc1 (stereo not given)	.	79µM*	-16%	-10%	?	?
Cc1nn(-c2ccc(N3CCCC3)nn2)c(C)c1CCC(=O)N1CCN(c2ccccc2)CC1	.	-12%	27%	5%	17%[59 µM]	?
COc1cc(/C=N/Nc2ccc(Cl)nn2)cc(OC)c1O	.	-21%	?	21%	16µM*	-12%
CO/N=C\Cc1oc(=O)c(NC(=O)c2ccccc2)cc1C(=O)OC	.	-10%[11.4 µM]	-5%	-1%	32µM*	-6%
COc1ccc(CCNC2CC(=O)N(CCc3ccc(OC)c(OC)c3)C2=O)cc1OC (stereo not given)	.	-16%	0%	8%	-29%[12.7 µM]	?
